Experimental data: PubChem BioAssay AID1347416 (National Center for Advancing Translational Sciences (NCATS), 2020)
About 1,600 (39%) of roughly 4,100 compounds were called active. Not shown: some 25% with an inconclusive outcome. The call rests on the fitted dose curve; in most records, active means well fitted inhibition curve with a large enough effect; inconclusive means small, poorly fitted or top-dose-only effect; inactive means no such curve, though single readings can be large or run the other way. The list shows a part of the results. A call without a number means that no potency is given here.

Assay: qHTS Validation assay for Inhibitors of Plasmodium falciparum Dd2 growth in vitro; further: nearly all actives have a fitted effect of over 70% in size
Settings: P. falciparum Dd2 in RBCs, SYBR Green growth, 72 h; series mostly up to 28.7 µM
In short: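 P. falciparum Dd2-infected red blood cells (2.5% hematocrit, 0.3% parasitemia) grown 72 h at 37 °C under 5% O2 with compounds in a titration, 29 uM to 0.5 nM final. Growth read as SYBR Green-1 fluorescence after ~16 h lysis; artesunate 300 nM as positive control.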
Potency means the concentration at half of the fitted maximal effect.

Compound | Potency
CCOC(=O)c1c(NC(=O)/C=C/c2ccc(OCC)cc2)sc2c1CCC2 | inactive
COc1ccccc1C(=O)N1CCC2(CC1)OC(=O)N(CCOc1ccccc1)C2(C)c1cccnc1 (stereo not given) | 9.44 µM (active)
COc1ccc(C(=O)N2CCC3(CC2)OC(=O)N(Cc2ccc(O)cc2)C3(C)c2ccccc2)cn1 (stereo not given) | 6.68 µM (active)
CCCc1c(C)[nH]c2ccccc2c1=O | 7.5 µM (active)
Cc1ccc(CSC2=Nc3ccccc3C3=NC(CC(=O)NCc4ccco4)C(=O)N23)cc1 (stereo not given) | 6.68 µM (active)
COc1ccc(CCNc2nc3cc(OC)c(OC)cc3c3nc(-c4ccccc4)nn23)cc1OC | 2.37 µM (active)
O=S(=O)(c1ccc(Cl)cc1)N1CCN(C(=S)NCC2CCCO2)CC1 (stereo not given) | 1.88 µM (active)
COc1ccc(-n2nc(C3CCN(Cc4ccc(C(F)(F)F)cc4)CC3)[nH]c2=O)cc1 | inactive
COc1ccc(C(=O)NCc2nnc3ccc(-c4ccc(F)cc4)nn23)c(OC)c1 | inactive
CC(C)c1cc(C(=O)NC2CCN(c3ncccc3C#N)CC2)n(C)n1 | inactive
CC1CCN(c2nc3c(S(=O)(=O)c4ccccc4)nnn3c3ccc(Cl)cc23)CC1 | 2.66 µM (active)
O=C(c1nnc(COc2ccc(OC(F)(F)F)cc2)n1-c1ccccc1)N1CCC[C@@H]1C(c1ccccc1)c1ccccc1 | 8.41 µM (active)
O=C(C1Cn2cccc2C(=O)N1Cc1ccccc1)N1CCN(c2ncccn2)CC1 (stereo not given) | inactive
COc1cc(C)ccc1OCCSc1nc2ccc(NC(=O)c3cccs3)cc2s1 | 13.3 µM (active)
O=C(O)COc1ccc(-c2nccc3c2C(=O)N(Cc2ccccc2)CC(CNC(=O)c2ccc(F)cc2)O3)cc1 (stereo not given) | inactive
COc1ccc(C2c3ccc(O)cc3Oc3ncn4nc(-c5ccncc5)nc4c32)cc1OC (stereo not given) | 15 µM (active)
Cc1ccccc1C(=O)NNc1ccc(-c2csnn2)cc1 | inactive
COc1ccc(C(=O)N[C@@H]2CCC[C@@H]2C(=O)NCc2ccc(C)o2)cn1 | inactive
O=C1CCC2(CCN1)CCN(S(=O)(=O)c1cccnc1)CC2 | inactive
Cc1ccc2nc(CCc3ccc(N)cc3)[nH]c2c1 | inactive
O=C(Cc1ccccc1)N1CCCC2(CC(c3ccccn3)=NO2)C1 (stereo not given) | inactive
CCCCCC(O)(c1ccc(OC)cc1)C(CN1CCOCC1)c1ccccc1 (stereo not given) | 2.11 µM (active)
COc1cc(-c2ccnc3nc(Cc4ccc(F)cc4)nn23)cc(OC)c1OC | inactive

Compound | Potency
CCC(=O)Nc1ccc2nnc(-c3ccc(C(=O)Nc4ccc5c(c4)OCCO5)cc3)n2c1 | 7.5 µM (active)
COc1cccc(C(=O)N2CCCC(Cc3noc(-c4ccncc4)n3)C2)c1 (stereo not given) | inactive
CCC(O)(CC)C(=O)NN(C(=O)Nc1csc2c1CCCC2)c1ccccc1 | 2.99 µM (active)
CCc1ccc(CNC(=O)c2ccc(-c3nc(CSc4ccc(C)cc4)c(C)o3)cc2)cc1 | inactive
CCOc1cc(C(=O)N2CCC(CC3CC(c4cccc(Br)c4)=NO3)(C(=O)NCC3CCCCC3)CC2)cc(OCC)c1OCC (stereo not given) | 1.68 µM (active)
CN(CC(=O)Nc1cccc(F)c1)C(=O)c1ccc(-c2cccc(C(F)(F)F)c2)o1 | 0.668 µM (active)
CCN(Cc1ccccc1)Cc1c(O)ccc2oc(C)c(C(=O)Nc3ccccc3C)c12 | 4.73 µM (active)
COc1cc2c(cc1OC)C(COc1ccc3c(C)cc(=O)oc3c1)N(C(=O)c1ccccc1C)CC2 (stereo not given) | 15 µM (active)
Cc1ccc(Cn2c(C3CCN(C(=O)c4ccc(C(F)(F)F)cc4)CC3)n[nH]c2=O)cc1 | inactive
O=C(Nc1cccnc1)c1ccc(Cl)c(S(=O)(=O)N2CCc3ccccc32)c1 | inactive
Cc1cc(O)c(-c2ccnc3cc(-c4ccccc4)nn23)cc1Cl | 1.88 µM (active)
CCC(=O)N1c2ccccc2CC1C(=O)NCc1ccccc1C (stereo not given) | inactive
CCCCNc1cc(C)nc(NCc2ccccc2)n1 | 9.44 µM (active)
OC(CNCc1cccc(Br)c1)c1ccccc1 (stereo not given) | 5.96 µM (active)
CC(=O)Nc1cccc(-c2ccnc(-c3nnc(C)n3Cc3ccccc3)c2)c1 | inactive
Oc1ccc(Nc2ccnc3cc(Cl)ccc23)cc1 | 1.68 µM (active)
CCC(C(=O)NCCn1ccn2nc(-c3ccc(OC)cc3)cc2c1=O)c1ccccc1 (stereo not given) | 15 µM (active)
CC(=O)N1CCCN(C(=O)c2c[nH]c3ncccc23)CC1 | inactive
CCOc1ccc(C(=O)Nc2cccc(NC(=O)c3ccc(C(C)(C)C)cc3)c2)cc1Br | inactive
N=c1n(N)c2ccccc2n1CC(=O)c1ccc(Br)cc1 | inactive
CCOc1ccccc1NC(=O)Cn1c(-c2ccccc2)nc(C)cc1=O | inactive
CS(=O)(=O)N(C1CC1)C1CCOC2(CCN(C(=O)C3(c4ccccc4)CC3)CC2)C1 (stereo not given) | inactive
O=C(c1ccncc1)N1CCC(Cc2nc(-c3ccccc3)n[nH]2)CC1 | inactive

Compound | Potency
Nc1ccc(NC(=O)c2cccc(C(=O)Nc3ccc(N)cc3Cl)c2)c(Cl)c1 | inactive
Cc1nc(-c2ccc(F)cc2)n(CC(=O)Nc2cccc(Cl)c2)c(=O)c1CCO | 15 µM (active)
CS(=O)(=O)N1CCC(OC2CCN(C(=O)Nc3cc(F)ccc3F)CC2)CC1 | inactive
CC(C)c1ccccc1NC(=O)CSc1nnc(COc2ccccc2Cl)o1 | inactive
O=C1CO[C@H]2CCN(Cc3ccc(O)cc3)CC[C@@H]2N1c1ccccc1 | inactive
Cn1nc(C(F)(F)F)c(-c2cccc(C(F)(F)F)c2)c1NC(=O)Nc1ccc(F)cc1 | 2.37 µM (active)
COc1cccc(CN2CCc3nc(N4CCOCC4)[nH]c(=O)c3CC2)c1OC | inactive
CC(C)c1ccccc1Oc1c(C(F)(F)F)oc2c(CN3CCN(C)CC3)c(O)ccc2c1=O | 0.668 µM (active)
COc1ccc2c(c1)OC(C)(C)C(c1ccccc1)C2c1ccc(OCCN2CCCC2)cc1 (stereo not given) | 6.68 µM (active)
CC(=O)Nc1cccc(-c2ncc3c(n2)OCCN(Cc2ccccc2)C3=O)c1 | inactive
O=C(Cn1c(=O)c2cccn2c2cccnc21)NCc1ccccc1F | inactive
CCN(C(=O)CSc1nc(-c2ccc(C(C)C)cc2)no1)c1ccccc1 | 0.944 µM (active)
COc1ccc(C(O)(CCC(C)C)C(CN2CCOCC2)c2ccccc2)cc1 (stereo not given) | 5.31 µM (active)
Cc1ccc(-c2nnc(Nc3ccc(OCC(N)=O)cc3)c3ccccc23)cc1S(=O)(=O)NCC1CCCO1 (stereo not given) | 4.73 µM (active)
CC(=O)N1CCN(C(=O)C[C@@H]2CCNC[C@@H]2Cc2cc(CSc3ccccc3)on2)CC1 | inactive
CCOc1ccc2nc(N3CCN(C(=O)C(C)C)CC3)sc2c1 | inactive
CCCCc1c(C)c(C#N)c2nc3ccccc3n2c1Nc1c(C)n(C)n(-c2ccccc2)c1=O | 2.66 µM (active)
CCOc1ccc(-c2cc3c(=O)n(CCNC(=O)c4ccccc4OC)ccn3n2)cc1 | inactive
COC[C@H]1CCCN1[C@@H]1[C@H](O)[C@H](CO)O[C@@H]1CN(Cc1cccc(Cl)c1)Cc1cccc(Cl)c1 | 10.6 µM (active)
COCCNC(=O)c1ccc(OC2CCN(C/C=C/c3ccc(F)cc3)CC2)c(Cl)c1 | 10.6 µM (active)
O=c1cc(-c2cccnc2)oc2c(-c3ccccc3Oc3ccccc3)nccc12 | 17.2 µM (active)
Nc1ncnc2c1ncn2[C@H]1O[C@@H](CNS(=O)(=O)NC(=O)c2cccc(-c3noc(-c4ccccc4F)n3)c2)[C@H](O)[C@@H]1O | inactive
COC(=O)C1=C(C)NC(C)=C(C(=O)OCCCN2CCC(c3ccccc3)(c3ccccc3)CC2)C1c1cccc([N+](=O)[O-])c1 (stereo not given) | 2.99 µM (active)

Compound | Potency
CC1(c2ccccc2)N(Cc2cccnc2)C(=O)OC12CCN(Cc1ccccc1)CC2 (stereo not given) | 17.2 µM (active)
COC(=O)CNC(=O)N1CCCCC1c1nc(CCOc2cccc(C)c2)no1 (stereo not given) | inactive
Cc1ccc(NC(=O)c2c(C)oc3ccc(O)c(CN4CCCCCC4)c23)c(C)c1 | 4.73 µM (active)
Cn1c(CN2CCCCC2)nnc1C1CCCN(C(=O)c2cocn2)C1 (stereo not given) | inactive
O=C(Nc1ccc(Cl)cc1)N1CCn2c(nn(-c3ccc([N+](=O)[O-])cc3)c2=O)C1 | inactive
COc1ccc(CNC(=O)N[C@@H]2CN(c3ccncn3)C[C@H]2CN(C)C)cc1 | inactive
COc1ccc(CN2C(=O)COC[C@@H]2[C@H](O)c2ccc(NC(=O)c3ccc(C(C)(C)C)cc3)cc2)cc1 | 2.11 µM (active)
Cc1ccc(NC(=O)Cn2cccc2-c2nc(-c3ccccc3)no2)c(C)c1 | inactive
c1ccc([C@H]2CN3CCSC3=N2)cc1 | inactive
CCOc1ccc(NC(=O)CN2C(=O)NC(C)(c3ccc(OC(F)F)cc3)C2=O)cc1 (stereo not given) | 9.44 µM (active)
Cc1nc(-c2cccc(Cl)c2)n(CC(=O)NCc2ccc(F)cc2)c(=O)c1CCO | inactive
Cc1sc(NC(=O)c2ccco2)c(C(c2cccnc2)N2CCC(C)CC2)c1C (stereo not given) | 5.31 µM (active)
COc1ccc(CNC(=O)C2=C(C)C(=O)OC23CCC(C)CC3)cc1 (stereo not given) | inactive
Cc1cccc(CN2CCN(C(=O)CCl)CC2)c1 | 13.3 µM (active)
Cc1ncc(CO)c(/C=N/NC(=O)c2ccc(O)cc2)c1O | inactive
CCN(CC)C(=O)Cn1c(=O)n(-c2ccc(Cl)cc2)c(=O)c2c3c(sc21)CCCCC3 | inactive
Fc1ccc(Oc2nc(-c3ccccn3)nc3ccccc23)cc1 | 13.3 µM (active)
CCN(CC)CCC(c1ccc(N(C)C)cc1)c1c(O)cc(OC)cc1OC (stereo not given) | 3.35 µM (active)
CC(NCc1ccccc1)c1ccccc1O (stereo not given) | 5.31 µM (active)
O=C(COc1ccccc1)N1CCCC(n2cc(-c3nc(C4CC4)no3)nn2)C1 (stereo not given) | inactive
O=C(Nc1ccccc1O)c1ccc(NC(=O)C2CC2)cc1 | 4.73 µM (active)
